Measurements reported in the supplement of paper PMC10849652.
About 8,800 targets were measured; listed, in parts, are those with a hit and a random draw of the rest. About 0.5% of all pairs of compound and target were hits.

Experiments:
Assay in all cases: log2 fold change, soluble protein after heating vs DMSO (PISA); higher = thermal stabilisation; K562 lysate, 10 uM; active = over 0.2 and 3.5 SD of the protein, either way, in both replicates (recomputed)
vemurafenib = compound: CCCS(=O)(=O)Nc1ccc(F)c(C(=O)c2c[nH]c3ncc(-c4ccc(Cl)cc4)cc23)c1F [vemurafenib]
How it was run: (§1)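 K562 pellets were dounce-homogenised in PBS pH 7.4 containing 1 mM MgCl2, and the crude extract, at 1 mg/mL protein, was exposed to 10 μM compound for 30 min. Aliquots were heated for 3 min across 48°C-58°C, pooled, brought to 0.5% NP-40 at 4°C and spun at 21,000xg for 90 min, with the supernatant taken as soluble protein. TMTpro 16plex LC-MS/MS with equalised channel sums quantified that protein. Values are log-two fold changes in thermal stability relative to solvent controls, taken from duplicates.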

[1] = compound: CCCS(=O)(=O)Nc1ccc(F)c(C(=O)c2c[nH]c3ncc(Cl)cc23)c1F
How it was run: as §1

barasertib = compound: CCN(CCCOc1ccc2c(Nc3cc(CC(=O)Nc4cccc(F)c4)[nH]n3)ncnc2c1)CCOP(=O)(O)O [barasertib]
How it was run: as §1

[2] = compound: CC[C@@H]1C(=O)N(C)c2cnc(Nc3ccc(C(=O)NC4CCN(C)CC4)cc3OC)nc2N1C1CCCC1
How it was run: as §1

volasertib = compound: CC[C@@H]1C(=O)N(C)c2cnc(Nc3ccc(C(=O)N[C@H]4CC[C@H](N5CCN(CC6CC6)CC5)CC4)cc3OC)nc2N1C(C)C [volasertib]
How it was run: as §1

[3] = compound: CCn1c(C(=O)N(C2CC2)C2CC2)cc2c3c(ncn3C)c(Nc3cc(C)n(C)n3)nc21
How it was run: as §1

[4] = compound: CCn1cc(-c2ccnc3[nH]c(-c4cccc(CN(C)C)c4)cc23)c(-c2ccc(NC(=O)N(C)C)cc2)n1
How it was run: as §1

[5] = compound: CN1CCC(CNc2ccc3ncc(-c4cccc(OC(F)(F)F)c4)n3n2)CC1
How it was run: as §1

saracatinib = compound: CN1CCN(CCOc2cc(OC3CCOCC3)c3c(Nc4c(Cl)ccc5c4OCO5)ncnc3c2)CC1 [saracatinib]
How it was run: as §1

sotrastaurin = compound: CN1CCN(c2nc(C3=C(c4c[nH]c5ccccc45)C(=O)NC3=O)c3ccccc3n2)CC1 [sotrastaurin]
How it was run: as §1

alvocidib = compound: CN1CC[C@H](c2c(O)cc(O)c3c(=O)cc(-c4ccccc4Cl)oc23)[C@H](O)C1 [alvocidib]
How it was run: as §1

Tubastatin A = compound: CN1CCc2c(c3ccccc3n2Cc2ccc(C(=O)NO)cc2)C1 [Tubastatin A]
How it was run: as §1

[6] = compound: CNC(=O)C1=CC=CC=C1NC2=NC(=NC=C2Cl)NC3=C(C=C(C=C3)N4CCOCC4)OC
How it was run: as §1

defactinib = compound: CNC(=O)c1ccc(Nc2ncc(C(F)(F)F)c(NCc3nccnc3N(C)S(C)(=O)=O)n2)cc1 [defactinib]
How it was run: as §1

[7] = compound: CNc1nc(-c2ccc3c(N)n[nH]c3c2)cc(N2C[C@@H](C(=O)NC3CCCCC3)CC[C@H]2C)n1
How it was run: as §1

encorafenib = compound: COC(=O)N[C@@H](C)CNc1nccc(-c2cn(C(C)C)nc2-c2cc(Cl)cc(NS(C)(=O)=O)c2F)n1 [encorafenib]
How it was run: as §1

[8] = compound: COC(=O)[C@H](CCSC)NC(=O)C1=C(C=C(C=C1)NC[C@H](CS)N)C2=CC=CC=C2
How it was run: as §1

alisertib = compound: COc1cc(Nc2ncc3c(n2)-c2ccc(Cl)cc2C(c2c(F)cccc2OC)=NC3)ccc1C(=O)O [alisertib]
How it was run: as §1

[9] = compound: COc1cc2nc(-c3cc(F)ccc3O)nc(N[C@@H]3CNC[C@H]3C(C)(C)O)c2cc1OC
How it was run: as §1

gefitinib = compound: COc1cc2ncnc(Nc3ccc(F)c(Cl)c3)c2cc1OCCCN1CCOCC1 [gefitinib]
How it was run: as §1

Measured: log2 fold change

TESC (UniProt Q96BS2)
active: barasertib 0.291
inactive: vemurafenib 0.045 | [1] 0.029 | [2] 0.047 | volasertib 0.036 | [3] -0.004 | [4] 0.109 | [5] -0.023 | saracatinib 0.063 | sotrastaurin 0.012 | alvocidib -0.037 | Tubastatin A 0.022 | [6] -0.008 | defactinib -0.007 | [7] -0.034 | encorafenib 0.033 | [8] -0.037 | alisertib -0.053 | [9] -0.058 | gefitinib 0.091

TUBGCP4 (UniProt Q9UGJ1)
inactive: vemurafenib 0.088 | [1] 0.028 | barasertib 0.116 | [2] 0.039 | volasertib -0.027 | [3] 0.026 | [4] 0.013 | [5] -0.077 | saracatinib 0.025 | sotrastaurin 0.109 | alvocidib 0 | Tubastatin A -0.081 | [6] 0.007 | defactinib -0.023 | [7] -0.025 | encorafenib -0.049 | [8] 0.047 | alisertib -0.007 | [9] -0.018 | gefitinib -0.043

TGOLN2 isoform 7 (UniProt O43493)
Chain of UniProt O43493 (O43493 whole entry, looked up): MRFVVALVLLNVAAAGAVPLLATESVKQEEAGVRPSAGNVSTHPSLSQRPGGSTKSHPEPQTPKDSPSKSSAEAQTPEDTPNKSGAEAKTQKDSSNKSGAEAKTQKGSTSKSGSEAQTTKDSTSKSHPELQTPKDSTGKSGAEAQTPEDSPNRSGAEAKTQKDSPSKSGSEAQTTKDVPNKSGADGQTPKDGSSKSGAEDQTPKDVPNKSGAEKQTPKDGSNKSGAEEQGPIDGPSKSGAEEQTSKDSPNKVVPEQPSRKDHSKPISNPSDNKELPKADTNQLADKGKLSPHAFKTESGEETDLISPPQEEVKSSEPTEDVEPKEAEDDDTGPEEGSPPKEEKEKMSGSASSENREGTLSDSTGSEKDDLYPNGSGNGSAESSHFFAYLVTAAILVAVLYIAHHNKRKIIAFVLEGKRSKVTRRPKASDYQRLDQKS
inactive: vemurafenib 0.02 | [1] 0.023 | barasertib -0.023 | [2] 0.05 | volasertib 0.035 | [3] -0.094 | [4] -0.012 | [5] 0.036 | saracatinib -0.033 | sotrastaurin 0.06 | alvocidib -0.053 | Tubastatin A 0.003 | [6] -0.052 | defactinib 0.005 | [7] 0.045 | encorafenib 0.014 | [8] -0.031 | alisertib -0.059 | [9] 0.02 | gefitinib -0.048

TCP11L1 (UniProt Q9NUJ3)
Chain of UniProt Q9NUJ3 (Q9NUJ3 whole entry, looked up): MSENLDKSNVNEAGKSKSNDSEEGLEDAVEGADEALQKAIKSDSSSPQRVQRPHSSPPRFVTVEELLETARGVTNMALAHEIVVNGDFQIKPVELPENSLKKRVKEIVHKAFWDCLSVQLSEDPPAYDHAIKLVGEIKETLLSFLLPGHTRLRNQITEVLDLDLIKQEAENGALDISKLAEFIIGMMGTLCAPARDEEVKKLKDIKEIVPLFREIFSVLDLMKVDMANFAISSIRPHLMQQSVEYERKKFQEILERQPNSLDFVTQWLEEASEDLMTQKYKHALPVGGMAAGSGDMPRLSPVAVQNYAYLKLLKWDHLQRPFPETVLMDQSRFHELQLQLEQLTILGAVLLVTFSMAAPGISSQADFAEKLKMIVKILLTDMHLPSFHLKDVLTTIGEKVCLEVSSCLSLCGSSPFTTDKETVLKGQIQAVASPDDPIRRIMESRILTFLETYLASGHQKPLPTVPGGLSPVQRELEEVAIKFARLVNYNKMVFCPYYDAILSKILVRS
inactive: vemurafenib -0.078 | [1] 0.014 | barasertib 0.038 | [2] 0.045 | volasertib -0.054 | [3] 0.009 | [4] -0.244 | [5] 0.097 | saracatinib -0.007 | sotrastaurin 0.009 | alvocidib -0.098 | Tubastatin A -0.006 | [6] 0.029 | defactinib 0.023 | [7] -0.064 | encorafenib 0.006 | [8] -0.064 | alisertib -0.022 | [9] 0.032 | gefitinib -0.001

TIMM44 (UniProt O43615)
inactive: vemurafenib -0.035 | [1] -0.017 | barasertib 0.07 | [2] -0.006 | volasertib -0.034 | [3] 0.022 | [4] -0.02 | [5] -0.065 | saracatinib 0.012 | sotrastaurin -0.026 | alvocidib 0.001 | Tubastatin A 0.083 | [6] 0.039 | defactinib 0.018 | [7] -0.017 | encorafenib 0.056 | [8] 0.08 | alisertib 0.082 | [9] -0.04 | gefitinib 0.017

TPP2 (UniProt P29144)
Chain of UniProt P29144 (P29144 whole entry, looked up): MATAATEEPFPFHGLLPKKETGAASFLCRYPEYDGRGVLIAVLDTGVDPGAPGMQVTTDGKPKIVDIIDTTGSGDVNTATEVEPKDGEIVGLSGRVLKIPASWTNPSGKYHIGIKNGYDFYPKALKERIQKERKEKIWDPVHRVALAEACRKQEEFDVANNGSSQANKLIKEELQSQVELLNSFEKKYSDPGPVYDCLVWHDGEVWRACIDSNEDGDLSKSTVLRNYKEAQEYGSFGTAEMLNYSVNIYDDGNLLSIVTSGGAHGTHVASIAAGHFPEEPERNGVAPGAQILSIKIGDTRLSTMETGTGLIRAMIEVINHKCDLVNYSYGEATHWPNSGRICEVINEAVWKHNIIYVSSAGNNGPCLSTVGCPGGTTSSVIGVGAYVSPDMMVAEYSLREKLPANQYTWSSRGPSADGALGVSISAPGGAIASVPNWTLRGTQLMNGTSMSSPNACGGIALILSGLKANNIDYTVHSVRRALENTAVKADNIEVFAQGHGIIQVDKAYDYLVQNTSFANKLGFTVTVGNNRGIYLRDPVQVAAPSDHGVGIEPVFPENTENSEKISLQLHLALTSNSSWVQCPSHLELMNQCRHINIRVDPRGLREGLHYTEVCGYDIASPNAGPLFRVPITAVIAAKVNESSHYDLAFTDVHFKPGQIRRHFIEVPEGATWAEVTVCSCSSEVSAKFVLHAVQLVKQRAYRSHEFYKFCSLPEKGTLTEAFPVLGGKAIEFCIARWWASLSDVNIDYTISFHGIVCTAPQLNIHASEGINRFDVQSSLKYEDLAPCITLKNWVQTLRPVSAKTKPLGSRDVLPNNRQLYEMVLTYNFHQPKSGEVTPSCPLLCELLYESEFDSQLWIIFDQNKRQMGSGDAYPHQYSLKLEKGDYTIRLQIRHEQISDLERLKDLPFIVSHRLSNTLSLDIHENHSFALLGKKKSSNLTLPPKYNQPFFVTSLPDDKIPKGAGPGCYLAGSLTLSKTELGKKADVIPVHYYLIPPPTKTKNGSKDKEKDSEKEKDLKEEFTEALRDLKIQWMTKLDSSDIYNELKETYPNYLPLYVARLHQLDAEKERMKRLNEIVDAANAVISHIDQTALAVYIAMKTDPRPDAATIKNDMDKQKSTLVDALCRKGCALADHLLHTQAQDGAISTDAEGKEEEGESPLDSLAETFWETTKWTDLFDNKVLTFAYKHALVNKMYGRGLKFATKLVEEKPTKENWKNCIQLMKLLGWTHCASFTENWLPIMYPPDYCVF
inactive: vemurafenib -0.015 | [1] 0.01 | barasertib -0.024 | [2] -0.016 | volasertib -0.023 | [3] 0.009 | [4] 0.025 | [5] -0.012 | saracatinib -0.016 | sotrastaurin -0.009 | alvocidib 0.018 | Tubastatin A -0.028 | [6] -0.014 | defactinib -0.014 | [7] -0.03 | encorafenib 0 | [8] 0.068 | alisertib -0.02 | [9] 0 | gefitinib 0.008

TERF2IP (UniProt Q9NYB0)
Chain of UniProt Q9NYB0 (Q9NYB0 whole entry, looked up): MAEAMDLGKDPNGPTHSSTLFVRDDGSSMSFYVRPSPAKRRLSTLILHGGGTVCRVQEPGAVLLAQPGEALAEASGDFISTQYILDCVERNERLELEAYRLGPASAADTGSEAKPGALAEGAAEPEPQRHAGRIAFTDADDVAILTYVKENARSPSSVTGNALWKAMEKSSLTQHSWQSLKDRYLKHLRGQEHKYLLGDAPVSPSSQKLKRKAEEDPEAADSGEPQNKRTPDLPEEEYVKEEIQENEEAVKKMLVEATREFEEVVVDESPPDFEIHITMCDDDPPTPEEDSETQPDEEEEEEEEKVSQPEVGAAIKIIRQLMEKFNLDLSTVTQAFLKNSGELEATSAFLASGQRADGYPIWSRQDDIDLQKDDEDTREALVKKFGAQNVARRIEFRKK
inactive: vemurafenib -0.009 | [1] -0.003 | barasertib -0.006 | [2] 0.075 | volasertib 0.022 | [3] -0.015 | [5] -0.152 | saracatinib -0.003 | sotrastaurin 0.008 | alvocidib 0.087 | Tubastatin A 0.014 | [6] 0.009 | defactinib -0.008 | [7] 0.019 | encorafenib 0 | [8] -0.038 | alisertib -0.015 | [9] 0.011 | gefitinib -0.003
active: [4] 0.269

TUBB2A (UniProt Q13885)
Chain of UniProt Q13885 (Q13885 whole entry, looked up): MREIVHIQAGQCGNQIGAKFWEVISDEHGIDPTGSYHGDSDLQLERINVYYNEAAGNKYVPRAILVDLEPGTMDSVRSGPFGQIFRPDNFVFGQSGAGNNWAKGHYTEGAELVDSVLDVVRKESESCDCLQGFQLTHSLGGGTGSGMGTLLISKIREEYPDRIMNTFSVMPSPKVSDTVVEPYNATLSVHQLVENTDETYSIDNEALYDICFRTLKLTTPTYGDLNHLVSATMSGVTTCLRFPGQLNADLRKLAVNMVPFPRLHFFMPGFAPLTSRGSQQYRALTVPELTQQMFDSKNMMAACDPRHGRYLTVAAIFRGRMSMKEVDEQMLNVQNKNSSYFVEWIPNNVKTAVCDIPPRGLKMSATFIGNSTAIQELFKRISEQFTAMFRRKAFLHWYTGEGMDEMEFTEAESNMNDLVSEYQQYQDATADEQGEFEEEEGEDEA
inactive: vemurafenib -0.001 | [1] 0.016 | barasertib -0.013 | [2] -0.007 | volasertib -0.049 | [3] 0.003 | [4] -0.032 | [5] 0.002 | saracatinib 0.011 | sotrastaurin 0.017 | alvocidib -0.007 | Tubastatin A -0.062 | [6] -0.021 | defactinib 0.006 | [7] -0.008 | encorafenib 0.01 | [8] 0.071 | alisertib -0.005 | [9] -0.001 | gefitinib -0.006

TUT4 (UniProt Q5TAX3)
inactive: vemurafenib 0.091 | [1] -0.007 | barasertib 0.024 | [2] -0.021 | volasertib -0.06 | [3] 0.031 | [4] -0.085 | [5] 0.083 | saracatinib -0.01 | sotrastaurin 0.035 | alvocidib -0.022 | Tubastatin A -0.1 | [6] -0.001 | defactinib 0.002 | [7] 0.039 | encorafenib 0.059 | [8] 0.125 | alisertib 0.01 | [9] -0.014 | gefitinib -0.007

TMEM70 (UniProt Q9BUB7)
inactive: vemurafenib -0.016 | [1] 0.029 | barasertib 0.063 | [2] -0.072 | volasertib -0.004 | [3] -0.027 | [5] 0.027 | saracatinib 0.023 | sotrastaurin 0.122 | alvocidib -0.037 | Tubastatin A -0.015 | [6] -0.025 | defactinib -0.001 | [7] -0.056 | encorafenib 0.021 | [8] -0.002 | alisertib 0.024 | [9] -0.041 | gefitinib -0.036
active: [4] -0.378

TROAP (UniProt Q12815)
Chain of UniProt Q12815 (Q12815 whole entry, looked up): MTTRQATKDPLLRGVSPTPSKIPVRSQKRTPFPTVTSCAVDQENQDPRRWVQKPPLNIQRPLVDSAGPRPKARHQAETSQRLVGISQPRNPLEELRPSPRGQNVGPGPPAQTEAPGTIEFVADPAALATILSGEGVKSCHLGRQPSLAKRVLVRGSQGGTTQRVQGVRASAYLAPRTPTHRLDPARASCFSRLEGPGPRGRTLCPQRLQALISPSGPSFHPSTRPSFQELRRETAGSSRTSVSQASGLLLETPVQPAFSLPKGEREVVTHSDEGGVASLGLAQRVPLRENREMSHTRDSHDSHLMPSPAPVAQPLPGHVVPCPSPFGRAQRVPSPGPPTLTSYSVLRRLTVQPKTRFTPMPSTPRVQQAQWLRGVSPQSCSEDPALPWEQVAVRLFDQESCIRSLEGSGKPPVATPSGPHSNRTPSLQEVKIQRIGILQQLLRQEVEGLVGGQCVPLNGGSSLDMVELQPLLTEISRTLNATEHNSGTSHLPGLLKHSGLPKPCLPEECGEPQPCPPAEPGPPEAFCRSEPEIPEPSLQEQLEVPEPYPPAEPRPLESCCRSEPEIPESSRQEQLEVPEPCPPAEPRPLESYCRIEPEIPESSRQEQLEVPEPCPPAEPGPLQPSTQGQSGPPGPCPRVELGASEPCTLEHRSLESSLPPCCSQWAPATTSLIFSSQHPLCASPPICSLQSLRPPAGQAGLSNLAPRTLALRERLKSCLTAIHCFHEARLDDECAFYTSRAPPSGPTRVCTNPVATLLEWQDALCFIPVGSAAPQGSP
inactive: vemurafenib 0.113 | [1] 0.146 | barasertib 0.053 | [2] 0.063 | volasertib 0.31 | [3] 0.043 | [4] -0.03 | [5] 0.042 | saracatinib 0.014 | sotrastaurin 0.002 | alvocidib -0.042 | Tubastatin A -0.043 | [6] 0.022 | defactinib 0.021 | [7] 0.076 | encorafenib -0.193 | [8] 0.217 | alisertib -0.09 | [9] -0.171 | gefitinib -0.015

TPM1 (UniProt H7BYY1)
inactive: vemurafenib -0.001 | [1] -0.024 | barasertib -0.031 | [2] 0.052 | volasertib 0.043 | [3] -0.003 | [4] 0.092 | saracatinib 0.009 | sotrastaurin 0.015 | alvocidib 0.027 | Tubastatin A 0.092 | [6] 0.007 | defactinib 0 | [7] 0.022 | encorafenib 0.056 | [8] -0.023 | alisertib -0.048 | [9] -0.04 | gefitinib 0.076
active: [5] -0.205

TNIK isoform 4 (UniProt Q9UKE5)
inactive: vemurafenib 0.002 | [1] -0.015 | barasertib -0.034 | [2] 0.025 | volasertib 0 | [3] 0.011 | [4] 0.071 | [5] 0.099 | saracatinib 0.071 | sotrastaurin 0.056 | alvocidib -0.015 | Tubastatin A -0.071 | [6] 0.085 | defactinib 0.148 | [7] -0.04 | encorafenib -0.026 | [8] -0.097 | alisertib -0.026 | [9] 0.247 | gefitinib -0.005

TUBA3C (UniProt P0DPH7)
inactive: vemurafenib 0.037 | [1] 0.021 | barasertib -0.011 | [2] -0.041 | volasertib -0.026 | [3] 0.012 | [4] -0.062 | [5] -0.013 | saracatinib 0.013 | sotrastaurin 0.048 | alvocidib -0.012 | Tubastatin A -0.15 | [6] 0.01 | defactinib -0.013 | [7] -0.018 | encorafenib -0.037 | [8] 0.042 | alisertib -0.023 | [9] -0.035 | gefitinib -0.005

TFPI (UniProt P10646)
inactive: vemurafenib -0.079 | [1] 0.005 | barasertib 0.015 | [2] -0.019 | volasertib 0.016 | [3] 0.093 | [5] -0.321 | sotrastaurin 0.167 | alvocidib 0.245 | Tubastatin A -0.012 | [6] 0.036 | defactinib 0.056 | encorafenib 0.072 | [8] -0.017 | alisertib -0.003 | [9] -0.128 | gefitinib 0.061
active: [4] 0.689

TUBGCP5 (UniProt Q96RT8)
Chain of UniProt Q96RT8 (Q96RT8 whole entry, looked up): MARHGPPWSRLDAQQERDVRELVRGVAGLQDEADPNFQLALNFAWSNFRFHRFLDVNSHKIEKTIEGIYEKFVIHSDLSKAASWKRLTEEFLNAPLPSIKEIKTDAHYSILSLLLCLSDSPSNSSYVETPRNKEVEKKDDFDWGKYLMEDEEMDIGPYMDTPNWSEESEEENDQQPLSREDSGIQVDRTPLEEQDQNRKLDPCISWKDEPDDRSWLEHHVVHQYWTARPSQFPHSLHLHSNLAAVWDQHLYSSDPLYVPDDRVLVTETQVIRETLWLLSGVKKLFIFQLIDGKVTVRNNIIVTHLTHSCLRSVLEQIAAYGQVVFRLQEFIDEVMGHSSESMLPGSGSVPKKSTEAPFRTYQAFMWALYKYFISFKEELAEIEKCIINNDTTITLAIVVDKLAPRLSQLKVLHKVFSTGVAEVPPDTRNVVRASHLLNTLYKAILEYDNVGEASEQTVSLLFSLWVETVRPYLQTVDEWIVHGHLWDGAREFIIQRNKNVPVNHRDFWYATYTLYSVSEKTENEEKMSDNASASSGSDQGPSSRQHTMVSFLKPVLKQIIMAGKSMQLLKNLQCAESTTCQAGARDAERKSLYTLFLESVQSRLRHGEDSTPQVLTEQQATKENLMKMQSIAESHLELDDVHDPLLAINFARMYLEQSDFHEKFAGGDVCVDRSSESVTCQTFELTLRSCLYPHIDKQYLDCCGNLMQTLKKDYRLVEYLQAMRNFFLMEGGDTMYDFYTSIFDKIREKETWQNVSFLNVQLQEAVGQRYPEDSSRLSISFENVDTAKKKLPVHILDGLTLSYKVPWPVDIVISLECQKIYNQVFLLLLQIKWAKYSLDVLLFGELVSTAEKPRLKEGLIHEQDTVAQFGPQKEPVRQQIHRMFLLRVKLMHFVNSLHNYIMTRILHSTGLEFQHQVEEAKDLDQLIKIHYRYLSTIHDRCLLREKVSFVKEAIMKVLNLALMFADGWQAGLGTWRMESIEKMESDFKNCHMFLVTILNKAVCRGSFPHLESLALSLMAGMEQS
inactive: vemurafenib -0.023 | [1] -0.351 | barasertib -0.057 | [2] -0.204 | volasertib 0 | [3] 0.004 | [4] -0.06 | [5] 0.088 | saracatinib -0.075 | sotrastaurin 0.033 | alvocidib -0.069 | Tubastatin A -0.128 | defactinib -0.159 | [7] -0.055 | encorafenib 0.179 | [8] 0.145 | alisertib -0.023 | [9] 0.025 | gefitinib -0.007
